# Rows were chosen to be rich in hits. Some 1.4% of all compounds tested hit in one or more screens of this group.
# IDE cell activ: human IDE activators in live cells, primary screen, fluorescence polarization, HEK cells, FAbeta-B substrate; activation, % at 5.96 µM; FAbeta-B cleavage; 0% vehicle, 100% cell-free pure enzyme wells; 340,000 tested, 0.073% active; AID 493087, 2011;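 active = activation above the mean of all tested compounds plus 3 SD, set per screening campaign, cut at about 17% in these data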
# Target sequence (P14735 whole entry, looked up): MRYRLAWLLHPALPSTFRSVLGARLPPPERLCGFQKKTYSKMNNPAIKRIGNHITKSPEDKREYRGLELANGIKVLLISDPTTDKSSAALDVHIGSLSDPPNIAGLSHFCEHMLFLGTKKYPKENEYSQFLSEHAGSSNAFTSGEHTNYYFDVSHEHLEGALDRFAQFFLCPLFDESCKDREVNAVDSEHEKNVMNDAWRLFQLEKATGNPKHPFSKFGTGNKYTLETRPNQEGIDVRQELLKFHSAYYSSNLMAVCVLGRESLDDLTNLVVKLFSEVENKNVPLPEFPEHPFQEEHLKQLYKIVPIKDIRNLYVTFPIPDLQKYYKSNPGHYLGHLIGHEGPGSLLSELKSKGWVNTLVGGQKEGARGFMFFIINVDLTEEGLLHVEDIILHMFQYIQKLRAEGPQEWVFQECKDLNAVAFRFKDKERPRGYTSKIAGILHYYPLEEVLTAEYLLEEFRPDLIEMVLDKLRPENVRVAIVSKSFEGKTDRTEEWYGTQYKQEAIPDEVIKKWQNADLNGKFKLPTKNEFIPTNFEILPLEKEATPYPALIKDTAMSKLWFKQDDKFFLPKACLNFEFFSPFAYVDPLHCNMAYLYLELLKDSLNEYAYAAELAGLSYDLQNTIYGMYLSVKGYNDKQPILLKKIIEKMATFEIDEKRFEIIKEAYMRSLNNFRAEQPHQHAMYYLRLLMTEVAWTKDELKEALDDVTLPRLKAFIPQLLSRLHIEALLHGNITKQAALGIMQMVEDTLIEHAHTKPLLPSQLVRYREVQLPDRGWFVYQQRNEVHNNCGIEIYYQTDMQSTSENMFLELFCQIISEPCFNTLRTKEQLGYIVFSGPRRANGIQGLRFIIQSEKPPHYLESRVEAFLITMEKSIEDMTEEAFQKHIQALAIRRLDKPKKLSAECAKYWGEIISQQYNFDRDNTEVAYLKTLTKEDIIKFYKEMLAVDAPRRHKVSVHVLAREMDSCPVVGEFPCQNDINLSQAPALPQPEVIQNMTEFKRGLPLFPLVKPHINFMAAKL
# TPT1 inhibitor: Candida albicans TPT1 enzyme inhibitors, primary screen, biochemical, fluorescence polarization | tRNA 2'-phosphotransferase TPT1 (Candida albicans SC5314) | inhibition, % at 5 µM | recombinant caTPT1, FP RNA substrate dephosphorylation | AID 1962, 2009 | 300,000 tested, 0.81% active;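 active = inhibition above the mean of all tested compounds plus 3 SD, set per screening campaign, cut at about 24% in these data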;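 also: plate controls were DMSO alone for no effect and ferristatin control at 100 nM for full effect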
# HNF4A DNA FP: change in binding of human HNF4A to DNA, primary screen, biochemical, fluorescence polarization, FITC-DNA | Hepatocyte nuclear factor 4-alpha (Homo sapiens), P41235 | AID 1224865, 2016 | 1 h | activity change, % at 10 µM | 360,000 tested, 0.3% active; in the data active = activity change above about 30%, passing the limit was not always enough
# IDE inh: human IDE inhibitors in live cells, primary screen, fluorescence polarization, HEK cells, FAbetaB substrate; FAbetaB cleavage; inhibition, % at 5.59 µM; 320,000 tested, 0.41% active;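 active = percent inhibition above the average of all tested compounds plus 3 SD, set per screening campaign, cut at about 16% in these data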;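 also: IDE supplied by intact live HEK cells; FP after avidin binding of uncleaved biotin substrate so inhibition keeps polarization high; 0% = DMSO wells and 100% = 60 µM reference IDE inhibitor Ii1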
# CRFR2-BP ag: agonists of CRF-BP/CRF-R2 complex, primary screen, cell-based, HEK293, calcium dye fluorescence, uHTS; CRF-binding protein / CRF receptor 2 complex (human); calcium dye fluorescence (FLIPR); percent of saturating CRF peptide response; activation, % at 13.2 µM; 350,000 tested, 0.46% active; AID 588473, 2011;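 active = activation of at least 50%, plus an integration ratio under a set limit after plate pattern correction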;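 also: plate controls were neutral control wells without compound for no effect and CRF at EC100 for full effect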
# caTPT1 confirm: Candida albicans TPT1 inhibitors, confirmation, biochemical, fluorescence polarization, triplicate; shares compounds with TPT1 inhibitor; recombinant caTPT1, RNase T1 coupled; inhibition, % at 5 µM; 2,400 tested, 74% active; AID 2149, 2009;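 active = inhibition above the primary screen limit, the mean inhibition of all tested compounds plus 3 SD, cut at about 25% in these data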
# RNase T1 counter: RNase T1 inhibitors, counter-screen for TPT1 inhibitor project, biochemical, fluorescence polarization | shares compounds with TPT1 inhibitor | RNase T1 cleavage, 1536-well | inhibition, % at 5 µM | 2,400 tested, 83% active;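 active = inhibition above the solvent-only control well mean plus 3 SD, limit set per screening run, cut at about 23% in these data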;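 also: plate controls were DMSO wells with enzyme for no effect and wells without RNase T1 for full effect; inhibitors block cleavage so intact labeled substrate keeps polarization high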
# Active calls of the source: *; . = no result given.
SMILES,IDE cell activ,TPT1 inhibitor,HNF4A DNA FP,IDE inh,CRFR2-BP ag,caTPT1 confirm,RNase T1 counter
COc1ccccc1/C=C(\NC(=O)c1ccccc1)C(=O)NCc1ccco1,3,-1,2,6,-1,.,.
O=C(N/N=C/c1sc(=O)n(-c2ccccc2)c1Cl)c1ccccc1,-4,23,7,5,-1,.,.
CC(C)NC(=O)C1CCN(C2CCN(C(=O)/C=C/c3cccs3)CC2)CC1,7,25*,1,11,-2,6,15
CCSc1nnc(-c2sc3nnc(-c4ccccc4)c(-c4ccccc4)c3c2N)o1,-72,42*,31,21*,116*,42*,51*
CCC(NC(=O)c1ccncc1)c1ccccc1 (configuration not stated),9,1,0,-4,1,.,.
Cc1ccc(S(=O)(=O)c2cc(C#N)c(=O)[nH]c2N)cc1,8,33*,10,2,2,23,29*
O=C(N/C(=C/c1ccc(F)cc1)C(=O)N1CCCCC1)c1ccco1,-2,-2,1,4,-1,.,.
Cc1ccc(C2C(C#N)=C(N)SC(N)=C2C#N)cc1,-9,.,120,.,39,.,.
Cc1[nH]c2ccccc2c1/C=C/C(=O)c1ccncc1,3,76*,13,11,23,77*,87*
CCN1CCc2c(sc(NC(=S)NC(=O)c3ccco3)c2C(N)=O)C1,.,33*,12,5,47,32*,42*
COc1ccccc1C1C([N+](=O)[O-])=CC([N+](=O)[O-])=CN1C (configuration not stated),-5,42*,-1,1,1,52*,61*
COc1ccc(-c2coc3c(C(=O)NCc4ccc(OC)c(OC)c4)cccc23)c(C)c1,.,.,-3,.,.,.,.
CC(C)n1nnnc1C1c2ccccc2C(=O)N1CCOc1ccccc1 (configuration not stated),.,.,2,.,.,.,.
CCc1ccccc1-n1c(SCC(=O)N2CCCC2)nc2[nH]ncc2c1=O,-3,-4,0,12,-2,.,.
CN(CCC#N)c1ccc(/C=C(\C#N)c2ccccn2)cc1,-1,25*,1,6,2,-67,-52
Nc1c(C(=O)N/N=C/c2cccnc2)oc2nc(-c3ccco3)cc(-c3ccco3)c12,.,44*,-44,-4,3,76*,81*
CCOC(=O)c1nn(-c2ccccc2Cl)c(=O)cc1OCC(=O)Nc1cccc(OC)c1,3,-4,2,0,-1,.,.
C=CCOC(=O)C1=C(C)NC(SCC(=O)NC(=O)OCC)=C(C#N)C1c1cccnc1 (configuration not stated),-2,25*,-8,3,-2,23,31*
COc1ccc(/C(C#N)=C/c2ccccn2)cc1,-2,-5,3,6,0,.,.
CC(C)CN1C(=O)NC(NC(=O)c2ccco2)(C(F)(F)F)C1=O (configuration not stated),0,-2,39*,4,-1,.,.
Nc1nc(-c2ccccc2)c(-c2ccc([N+](=O)[O-])cc2)s1,-6,40*,13,1,14,51*,69*
N#Cc1c(NC(=O)/C=C/C(=O)O)sc2c1CCN(Cc1ccccc1)C2,-6,122*,26,5,4,61*,72*
CC(=O)N1CCc2cc(N=NC3=C(O)CC(C)(C)CC3=O)ccc21,-6,27*,66*,1,4,46*,57*
c1ccc(NC2=Nc3cccc4cccc2c34)cc1,4,14,6,0,2,.,.
O=C1NC(=S)S/C1=C/c1ccc(OC(=O)c2ccco2)cc1,-1,17,44*,6,-1,.,.
SMILES,IDE cell activ,TPT1 inhibitor,HNF4A DNA FP,IDE inh,CRFR2-BP ag,caTPT1 confirm,RNase T1 counter
CCN(CC)CCN(Cc1cc2cc3c(cc2[nH]c1=O)OCCO3)C(=S)NC,-5,2,-4,1,-1,.,.
O=C(N/N=C/C=C/c1ccc([N+](=O)[O-])cc1)c1cccs1,-1,44*,56*,-8,-1,30*,46*
CCN1CCc2c(sc(NC(=O)c3ccc(S(=O)(=O)N(CC)c4ccccc4)cc3)c2C(N)=O)C1,-15,97*,29,16,201*,103*,107*
COC(=O)[C@]12CCCCC=C1N(CCC1=CCCCC1)C(=O)[C@H](CC(=O)NCCCCc1ccccc1)C2,.,.,-3,.,.,.,.
CCOC(=O)c1ccc(NC(=O)c2cccc(S(=O)(=O)N3CCN(C(C)=O)CC3)c2)cc1,-4,-2,0,0,0,.,.
COc1ccc(NC(=O)CSc2ccc3nnc(CCNC(=O)c4ccccc4)n3n2)cc1,-2,41*,1,6,1,3,7
COc1ccc(-n2ccnc2SCC(=O)Nc2cc(C)on2)cc1,4,1,7,1,-1,.,.
COc1cc(/C=C2\NC(=S)N(C)C2=O)ccc1O,-22,27*,20,12,5,30*,35*
Cc1ccc(-c2nc(C=Nc3ccc(O)cc3)c(O)o2)cc1,2,.,5,.,-1,.,.
CCN(CC)c1ccc(/C=N/N=C(c2ccccc2)c2ccccc2)c(O)c1,7,36*,29,-4,9,98*,104*
CCOC(=O)N1CCN(CC(O)COCc2ccccc2)CC1 (configuration not stated),-2,-1,1,-1,0,.,.
Cc1[nH]c2ccccc2c1/C=C(\C#N)C(=O)NCc1ccccc1,6,31*,12,1,0,41*,49*
O=C(Cn1nnc2ccccc21)Nc1ccccc1[N+](=O)[O-],-1,2,3,3,1,.,.
Cn1c(SCc2nc(-c3ccccc3)no2)nnc1-c1cccs1,-12,-1,-2,12,-2,.,.
C=CCn1c(/N=C/c2ccc(N(C)C)cc2)nc2ccccc21,1,27*,59*,-3,36,110*,117*
COc1cc2cc(/C=C/C(=O)c3ccco3)c(Cl)nc2cc1OC,-5,33*,16,5,8,47*,56*
COc1cc2cc(C(c3nnnn3C3CCCC3)N3CCCCC3)c(=O)[nH]c2cc1OC (configuration not stated),2,-1,-3,-1,0,.,.

# Compound activity deposited in PubChem by several laboratories.
